Laboratory results as given in the supplement of paper PMC10849652.
About 7,900 targets were measured; listed, in parts, are those with a hit and a random draw of the rest. About 0.6% of all pairs of compound and target were hits. Unmarked numbers belong to inactive results.

Columns and labels:
Test in all cases: log2 fold change, soluble protein after heating vs DMSO (PISA); higher = thermal stabilisation; K562 cells, 10 uM, 30 min; active = over 0.2 and 3.5 SD of the protein, either way, in both replicates (recomputed)
[1] = compound: NC(=O)Nc1cc(-c2cccc(F)c2)sc1C(=O)N[C@H]1CCCNC1
How it was run: (§1)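 K562 cells at 2×10^6 cells/mL were treated for 30 min with 10 μM compound, and aliquots were heated for 3 min over 48°C-58°C before pooling. Extraction used PBS with 0.5% NP-40 at 4°C, and soluble protein was the supernatant after 21,000xg for 90 min, measured by TMTpro 16plex LC-MS/MS with channel sums equalised. Thermal stability values, relative to control samples and from duplicates, are log2 fold changes.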

[2] = compound: NC(=O)c1cnc(N[C@@H]2CCCC[C@@H]2N)nc1Nc1cccc(-n2nccn2)c1
How it was run: as §1

[3] = compound: NC1(c2ccc(-c3nc4ccn5c(=O)[nH]nc5c4cc3-c3ccccc3)cc2)CCC1
How it was run: as §1

[4] = compound: NCC(=O)Nc1ccc(-n2nc(C(F)(F)F)cc2-c2ccc3c(ccc4ccccc43)c2)cc1
How it was run: as §1

entinostat = compound: Nc1ccccc1NC(=O)c1ccc(CNC(=O)OCc2cccnc2)cc1 [entinostat]
How it was run: as §1

vorinostat = compound: O=C(CCCCCCC(=O)Nc1ccccc1)NO [vorinostat]
How it was run: as §1

citarinostat = compound: O=C(CCCCCCNC(=O)c1cnc(N(c2ccccc2)c2ccccc2Cl)nc1)NO [citarinostat]
How it was run: as §1

silmitasertib = compound: O=C(O)c1ccc2c(c1)nc(Nc1cccc(Cl)c1)c1ccncc12 [silmitasertib]
How it was run: as §1

[5] = compound: O=C1NC(=O)C(c2cnc3ccccn23)=C1c1cn2c3c(cc(F)cc13)CN(C(=O)N1CCCCC1)CC2
How it was run: as §1

[6] = compound: c1cc(OCCN2CCCCC2)cc(-c2n[nH]c3ccc(-c4nnc[nH]4)cc23)c1
How it was run: as §1

entospletinib = compound: c1cn2cc(-c3ccc4cn[nH]c4c3)nc(Nc3ccc(N4CCOCC4)cc3)c2n1 [entospletinib]
How it was run: as §1

Chain of UniProt P51956 (P51956 whole entry, looked up): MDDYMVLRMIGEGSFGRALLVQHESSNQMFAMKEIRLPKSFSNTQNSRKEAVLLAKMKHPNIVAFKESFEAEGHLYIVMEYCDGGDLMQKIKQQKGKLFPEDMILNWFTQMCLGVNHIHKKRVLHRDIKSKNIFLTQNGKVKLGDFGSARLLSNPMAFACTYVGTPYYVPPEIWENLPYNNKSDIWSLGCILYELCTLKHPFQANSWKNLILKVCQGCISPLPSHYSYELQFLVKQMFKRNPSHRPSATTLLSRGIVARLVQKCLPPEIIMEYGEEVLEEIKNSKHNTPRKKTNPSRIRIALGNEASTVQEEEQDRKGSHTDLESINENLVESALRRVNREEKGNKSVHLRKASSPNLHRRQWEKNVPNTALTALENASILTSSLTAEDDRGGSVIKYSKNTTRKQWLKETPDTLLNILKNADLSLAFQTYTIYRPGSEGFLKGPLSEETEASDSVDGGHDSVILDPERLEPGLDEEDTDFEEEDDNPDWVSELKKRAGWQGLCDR
Chain of UniProt Q8N543 (Q8N543 whole entry, looked up): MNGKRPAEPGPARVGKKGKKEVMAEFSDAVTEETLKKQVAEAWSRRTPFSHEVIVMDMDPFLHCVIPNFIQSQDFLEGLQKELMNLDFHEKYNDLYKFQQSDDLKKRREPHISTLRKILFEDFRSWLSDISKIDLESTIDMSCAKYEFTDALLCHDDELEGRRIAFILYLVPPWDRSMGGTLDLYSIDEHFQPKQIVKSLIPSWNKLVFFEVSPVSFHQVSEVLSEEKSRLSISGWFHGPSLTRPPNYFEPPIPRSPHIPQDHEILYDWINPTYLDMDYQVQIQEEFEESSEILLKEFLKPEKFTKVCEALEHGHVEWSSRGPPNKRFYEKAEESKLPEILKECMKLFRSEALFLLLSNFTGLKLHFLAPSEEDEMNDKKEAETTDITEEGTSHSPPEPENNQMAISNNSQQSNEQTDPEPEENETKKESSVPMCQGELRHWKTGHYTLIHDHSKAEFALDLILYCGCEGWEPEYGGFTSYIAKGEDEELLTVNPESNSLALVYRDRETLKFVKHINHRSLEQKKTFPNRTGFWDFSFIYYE
Chain of UniProt Q15102 (Q15102 whole entry, looked up): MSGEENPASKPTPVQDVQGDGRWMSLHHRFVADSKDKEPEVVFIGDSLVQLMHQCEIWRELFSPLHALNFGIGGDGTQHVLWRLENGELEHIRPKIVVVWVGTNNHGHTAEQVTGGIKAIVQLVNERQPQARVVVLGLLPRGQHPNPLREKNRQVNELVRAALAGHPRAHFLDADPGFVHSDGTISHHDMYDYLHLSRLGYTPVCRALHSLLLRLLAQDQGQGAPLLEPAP
Chain of UniProt Q9BRA0 (Q9BRA0 whole entry, looked up): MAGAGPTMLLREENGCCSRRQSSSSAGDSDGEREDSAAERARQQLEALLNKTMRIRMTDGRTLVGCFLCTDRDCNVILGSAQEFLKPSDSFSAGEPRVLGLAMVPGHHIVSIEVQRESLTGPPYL
Chain of UniProt P52948 (P52948 whole entry, looked up): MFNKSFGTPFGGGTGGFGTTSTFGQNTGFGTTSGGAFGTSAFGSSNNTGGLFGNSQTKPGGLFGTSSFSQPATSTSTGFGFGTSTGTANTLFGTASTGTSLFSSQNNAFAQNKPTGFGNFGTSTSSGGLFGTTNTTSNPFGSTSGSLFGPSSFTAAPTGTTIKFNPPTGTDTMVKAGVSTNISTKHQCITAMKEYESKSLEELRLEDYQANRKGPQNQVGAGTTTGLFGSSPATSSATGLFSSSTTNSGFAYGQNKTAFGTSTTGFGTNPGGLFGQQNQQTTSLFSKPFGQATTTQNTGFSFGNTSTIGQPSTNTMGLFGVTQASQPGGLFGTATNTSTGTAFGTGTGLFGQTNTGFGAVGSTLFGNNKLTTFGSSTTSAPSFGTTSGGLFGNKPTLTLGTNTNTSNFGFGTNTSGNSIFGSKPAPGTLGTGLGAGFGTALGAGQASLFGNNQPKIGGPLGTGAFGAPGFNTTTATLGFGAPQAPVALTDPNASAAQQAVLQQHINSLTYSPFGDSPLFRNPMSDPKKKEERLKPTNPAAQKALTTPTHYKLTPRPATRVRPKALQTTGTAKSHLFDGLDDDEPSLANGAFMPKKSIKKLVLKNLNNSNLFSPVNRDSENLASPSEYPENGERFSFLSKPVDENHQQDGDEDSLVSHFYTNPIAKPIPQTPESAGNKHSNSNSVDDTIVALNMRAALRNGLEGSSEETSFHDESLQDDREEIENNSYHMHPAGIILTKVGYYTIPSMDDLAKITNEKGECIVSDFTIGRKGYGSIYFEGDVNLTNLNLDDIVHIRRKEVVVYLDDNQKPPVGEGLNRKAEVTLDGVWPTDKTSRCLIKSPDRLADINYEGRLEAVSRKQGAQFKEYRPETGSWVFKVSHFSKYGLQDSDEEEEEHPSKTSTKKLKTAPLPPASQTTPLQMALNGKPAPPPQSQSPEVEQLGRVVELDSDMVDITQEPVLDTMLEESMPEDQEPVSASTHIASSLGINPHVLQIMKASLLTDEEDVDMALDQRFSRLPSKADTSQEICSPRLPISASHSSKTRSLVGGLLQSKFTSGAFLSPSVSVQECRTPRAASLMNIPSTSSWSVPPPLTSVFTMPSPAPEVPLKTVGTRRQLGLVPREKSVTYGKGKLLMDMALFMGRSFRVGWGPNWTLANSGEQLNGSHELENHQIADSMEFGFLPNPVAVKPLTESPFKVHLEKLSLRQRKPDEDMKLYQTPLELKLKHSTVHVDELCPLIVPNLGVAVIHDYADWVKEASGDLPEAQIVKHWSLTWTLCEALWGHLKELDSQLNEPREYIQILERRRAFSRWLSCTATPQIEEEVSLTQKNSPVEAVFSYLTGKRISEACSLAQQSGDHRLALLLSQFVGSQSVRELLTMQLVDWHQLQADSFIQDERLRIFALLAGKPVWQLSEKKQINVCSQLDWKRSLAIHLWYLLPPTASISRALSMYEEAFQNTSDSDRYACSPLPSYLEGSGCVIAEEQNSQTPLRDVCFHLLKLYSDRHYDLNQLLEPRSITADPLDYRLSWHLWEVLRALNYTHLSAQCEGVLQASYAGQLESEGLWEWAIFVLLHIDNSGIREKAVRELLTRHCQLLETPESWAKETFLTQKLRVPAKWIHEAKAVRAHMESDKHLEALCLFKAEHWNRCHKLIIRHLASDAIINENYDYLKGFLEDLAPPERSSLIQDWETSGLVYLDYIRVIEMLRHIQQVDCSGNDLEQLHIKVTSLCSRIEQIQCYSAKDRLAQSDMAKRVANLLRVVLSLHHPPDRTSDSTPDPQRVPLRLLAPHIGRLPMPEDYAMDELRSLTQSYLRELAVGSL
Chain of UniProt Q9HAN9 (Q9HAN9 whole entry, looked up): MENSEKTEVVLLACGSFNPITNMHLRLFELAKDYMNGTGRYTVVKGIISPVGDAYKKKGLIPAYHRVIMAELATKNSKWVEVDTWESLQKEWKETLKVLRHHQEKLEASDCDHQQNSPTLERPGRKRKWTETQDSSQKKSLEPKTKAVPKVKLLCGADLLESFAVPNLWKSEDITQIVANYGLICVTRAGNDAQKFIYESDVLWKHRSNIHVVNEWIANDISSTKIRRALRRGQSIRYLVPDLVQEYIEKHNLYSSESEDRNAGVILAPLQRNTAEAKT
Chain of UniProt Q8NI08 (Q8NI08 whole entry, looked up): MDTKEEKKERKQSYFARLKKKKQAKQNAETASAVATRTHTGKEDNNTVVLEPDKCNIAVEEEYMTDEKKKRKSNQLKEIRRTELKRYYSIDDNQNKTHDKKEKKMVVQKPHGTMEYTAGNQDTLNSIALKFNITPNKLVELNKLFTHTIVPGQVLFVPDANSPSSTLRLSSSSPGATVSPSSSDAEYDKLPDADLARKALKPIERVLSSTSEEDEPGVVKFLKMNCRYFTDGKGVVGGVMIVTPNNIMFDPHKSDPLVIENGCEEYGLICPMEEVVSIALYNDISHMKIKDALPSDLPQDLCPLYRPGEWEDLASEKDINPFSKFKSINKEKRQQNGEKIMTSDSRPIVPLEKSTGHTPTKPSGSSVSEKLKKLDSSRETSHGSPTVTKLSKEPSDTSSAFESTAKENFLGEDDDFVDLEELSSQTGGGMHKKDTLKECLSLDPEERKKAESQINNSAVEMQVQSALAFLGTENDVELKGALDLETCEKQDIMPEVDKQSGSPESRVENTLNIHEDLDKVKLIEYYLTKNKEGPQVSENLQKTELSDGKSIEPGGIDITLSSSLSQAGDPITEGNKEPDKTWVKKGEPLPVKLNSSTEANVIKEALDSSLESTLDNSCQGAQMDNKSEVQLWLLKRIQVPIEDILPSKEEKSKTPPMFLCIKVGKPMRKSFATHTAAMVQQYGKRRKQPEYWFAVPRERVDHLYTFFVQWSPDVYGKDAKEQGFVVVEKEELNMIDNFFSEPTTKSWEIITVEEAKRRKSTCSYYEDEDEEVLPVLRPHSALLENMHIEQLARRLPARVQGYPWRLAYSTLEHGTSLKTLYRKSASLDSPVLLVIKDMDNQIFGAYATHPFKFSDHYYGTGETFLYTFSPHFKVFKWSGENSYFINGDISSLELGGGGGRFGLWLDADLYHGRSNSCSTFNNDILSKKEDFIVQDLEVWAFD
Chain of UniProt Q86WC4 (Q86WC4 whole entry, looked up): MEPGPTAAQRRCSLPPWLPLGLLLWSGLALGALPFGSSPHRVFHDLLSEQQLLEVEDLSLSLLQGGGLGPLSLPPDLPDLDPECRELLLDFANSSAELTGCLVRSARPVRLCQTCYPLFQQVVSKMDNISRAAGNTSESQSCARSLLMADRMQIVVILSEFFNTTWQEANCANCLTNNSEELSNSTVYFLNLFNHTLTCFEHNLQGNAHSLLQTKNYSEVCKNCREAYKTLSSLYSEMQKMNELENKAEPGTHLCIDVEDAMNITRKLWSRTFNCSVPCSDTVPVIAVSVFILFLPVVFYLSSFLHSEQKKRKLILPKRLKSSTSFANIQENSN
Chain of UniProt O60361 (O60361 whole entry, looked up): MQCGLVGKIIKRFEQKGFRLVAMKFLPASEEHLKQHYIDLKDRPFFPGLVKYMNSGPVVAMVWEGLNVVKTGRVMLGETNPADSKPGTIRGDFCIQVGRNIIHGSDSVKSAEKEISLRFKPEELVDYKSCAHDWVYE

| Target | log2 fold change [1] | log2 fold change [2] | log2 fold change [3] | log2 fold change [4] | log2 fold change (entinostat) | log2 fold change (vorinostat) | log2 fold change (citarinostat) | log2 fold change (silmitasertib) | log2 fold change [5] | log2 fold change [6] | log2 fold change (entospletinib) |
| --- | --- | --- | --- | --- | --- | --- | --- | --- | --- | --- | --- |
| NOL11 (UniProt Q9H8H0) | 0.042 | 0.055 | 0.041 | 0.038 | -0.019 | -0.013 | 0.035 | 0.068 | 0.02 | -0.041 | -0.05 |
| MORF4L2 (UniProt Q15014) | 0.021 | 0.047 | 0.123 | 0.027 | -0.066 | 0.04 | -0.044 | 0.087 | 0.04 | -0.121 | -0.038 |
| NCOA7 (UniProt Q8NI08) | -0.061 | -0.036 | -0.068 | -0.033 | -0.067 | 0.026 | -0.001 | 0.022 | -0.093 | -0.005 | 0.003 |
| PAFAH1B3 (UniProt Q15102) | -0.036 | -0.012 | -0.066 | -0.019 | 0.057 | 0.043 | -0.045 | -0.045 | -0.108 | -0.028 | 0 |
| NMNAT1 (UniProt Q9HAN9) | 0.171 | 0.145 | 0.197 | 0.081 | 0.002 | -0.077 | -0.033 | 0.201 | 0.259 | -0.174 | 0.084 |
| NDUFA12 (UniProt Q9UI09) | -0.018 | -0.038 | -0.227 | -0.061 | 0.04 | 0.077 | 0.07 | -0.052 | 0.004 | -0.033 | -0.025 |
| NUP210 (UniProt Q8TEM1) | 0.022 | -0.173 | -0.19 | -0.126 | 0.047 | 0.054 | 0.022 | -0.033 | -0.004 | -0.023 | -0.125 |
| NA, A0A0B4J2A0 | -0.025 | 0.029 | -0.061 | 0.031 | 0.029 | 0.05 | 0.029 | 0.017 | -0.059 | -0.012 | 0.021 |
| NME2P1 (UniProt O60361) | 0.07 | -0.146 | -0.124 | -0.306 | -0.01 | 0.036 | -0.114 | 0.048 | -0.011 | -0.161 | -0.571 |
| MRPL46 (UniProt Q9H2W6) | -0.067 | 0.009 | 0.023 | -0.014 | -0.003 | 0.011 | 0.007 | 0.005 | 0.028 | -0.062 | 0.025 |
| NUP107 (UniProt P57740) | -0.009 | -0.022 | 0.056 | -0.032 | -0.039 | 0.416 | 0.016 | 0.085 | 0.045 | -0.109 | -0.072 |
| MRPS18B (UniProt Q9Y676) | 0.133 | 0 | 0.021 | 0.105 | -0.047 | 0.08 | -0.03 | -0.061 | -0.03 | -0.026 | 0.028 |
| NEK3 (UniProt P51956) | 0.09 | 0.156 | -0.119 | 0.011 | 0.016 | -0.256 | 0.099 | 0.043 | -0.017 | -0.063 | -0.002 |
| MRPS5 (UniProt P82675) | 0.009 | 0.034 | -0.057 | 0.013 | 0 | 0.125 | 0.023 | -0.043 | -0.039 | -0.018 | 0.044 |
| MRPS2 (UniProt Q9Y399) | 0.105 | -0.079 | -0.102 | 0.062 | 0.034 | 0.096 | 0.001 | -0.103 | -0.021 | -0.01 | 0.059 |
| NECTIN2 (UniProt Q92692) | 0 | 0.107 | 0.056 | 0.099 | -0.029 | -0.041 | 0.034 | -0.081 | -0.03 | -0.006 | -0.016 |
| OSTM1 (UniProt Q86WC4) | -0.035 | -0.029 | -0.319 (active) | 0.003 | 0.006 | 0.072 | 0.064 | 0.034 | -0.037 | -0.037 | 0.118 |
| NAPG (UniProt Q99747) | -0.027 | -0.087 | -0.085 | -0.094 | 0.102 | 0.117 | 0.075 | 0.032 | -0.029 | -0.017 | 0.037 |
| MSH2 (UniProt P43246) | -0.069 | -0.06 | -0.109 | -0.138 | 0.074 | 0.032 | 0.089 | 0.037 | -0.091 | -0.003 | -0.006 |
| MTOR (UniProt P42345) | -0.016 | -0.102 | -0.315 (active) | -0.111 | 0.042 | 0.049 | 0.035 | 0.102 | -0.065 | -0.004 | -0.012 |
| NUP85 (UniProt Q9BW27) | 0.01 | -0.014 | -0.092 | -0.035 | -0.011 | 0.021 | 0.031 | 0.047 | -0.041 | -0.041 | 0.005 |
| NOLC1 isoform 2 (UniProt Q14978) | 0.149 | -0.031 | -0.011 | 0.014 | -0.043 | 0.009 | 0.109 | -0.037 | -0.037 | -0.183 | 0.062 |
| NUP98 (UniProt P52948) | 0.018 | -0.086 | -0.025 | -0.076 | 0 | 0.052 | 0.028 | 0.072 | 0.001 | -0.073 | 0.003 |
| PAFAH1B2 (UniProt P68402) | 0.015 | 0.049 | -0.037 | -0.025 | 0.045 | -0.088 | 0.021 | 0.106 | -0.048 | -0.097 | 0.022 |
| OGFOD1 (UniProt Q8N543) | 0.015 | 0.021 | -0.08 | -0.056 | -0.002 | 0.005 | 0.012 | 0.02 | -0.072 | -0.006 | 0.018 |
| NAA38 isoform 2 (UniProt Q9BRA0) | -0.064 | -0.029 | -0.105 | 0.026 | -0.009 | -0.041 | -0.152 | 0.017 | 0.038 | -0.264 | 0.13 |
| MRPS27 isoform 2 (UniProt Q92552) | 0.067 | -0.015 | -0.105 | -0.007 | 0.011 | 0.104 | 0.08 | -0.04 | 0.049 | -0.012 | -0.029 |
